The values below come from PubChem BioAssay (NCI).

About 83,000 compounds went through this panel and 20% of them were active in at least one assay; those are over-represented in the sample as a whole.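 Percent growth is the endpoint: 0 to 100 indicates growth inhibition (40 means 60% inhibition), 0 means no net growth, and negative values indicate cell death.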 A number with no mark means an inactive call. Active and inactive are the calls of the source. How the source made its calls: active means growth percent below 10; inactive means the rest.

Some test systems named below: EKVX NSCLC; SN12C renal; UO-31 renal; TK-10 renal; ACHN renal; CAKI-1 renal; A498 renal; CCRF-CEM leukemia; MOLT-4 leukemia; SR leukemia.
Holding throughout (assay): NCI-60 one-dose screen, 48 h (100 = growth as untreated, 0 = no growth, -100 = all killed)
Holding throughout (conditions): 10 µM unless noted

With `COc1ccc2c(c1)/C(=C\c1c[nH]c3ccc(F)cc13)C(=O)N2`, the growth was 64.8% in the experiment with EKVX NSCLC; 82.2% with SN12C renal; 57.8% in the experiment on UO-31 renal; 96.2% in the experiment on TK-10 renal; 52.7% in the experiment with ACHN renal; 56.7% with CAKI-1 renal. The growth in the experiment with A498 renal was 68.9%; with CCRF-CEM leukemia it was 78.9%; with MOLT-4 leukemia, 50.6%; in the experiment with SR leukemia it was 46.4%.

Turning to `COc1ccc(C2=NNC(c3cc(Cc4ccc(O)c(C5CC(c6ccc(OC)cc6)=NN5)c4)ccc3O)C2)cc1` (stereo not given), the growth in the experiment on EKVX NSCLC was 30.9%; in the experiment on SN12C renal, 52.1%; in the experiment with UO-31 renal it was -2.57% (active); in the experiment with TK-10 renal it was 45.5%; in the experiment on ACHN renal it was 46.3%; in the experiment on CAKI-1 renal, -30.5% (active). Moreover, the growth was 103% in the experiment with A498 renal, 11.6% with CCRF-CEM leukemia, 18.4% in the experiment with MOLT-4 leukemia and 16% in the experiment on SR leukemia.

Turning to `O=C(Nc1ccc(Cl)cc1)Nc1ccc(Oc2nncc3ccccc23)cc1`, the growth is 26.7% with EKVX NSCLC; -3.83% (active) with SN12C renal; -51.6% (active) in the experiment with UO-31 renal; 27.5% in the experiment with TK-10 renal; -15.1% (active) in the experiment with ACHN renal; 18.7% in the experiment on CAKI-1 renal. Moreover, the growth in the experiment with A498 renal was 24.5%; in the experiment on CCRF-CEM leukemia, 8.7% (active); with MOLT-4 leukemia, 3.99% (active); with SR leukemia, 2.64% (active).

Turning to `O=C(Nc1ncc([N+](=O)[O-])s1)c1cccc([N+](=O)[O-])c1`, the growth in the experiment with EKVX NSCLC was 37.9%; in the experiment with SN12C renal it was 51.1%; in the experiment on UO-31 renal, 63.4%; in the experiment with TK-10 renal, 23.4%; with ACHN renal, 59%; in the experiment on CAKI-1 renal it was 40.4%. Further, the growth with A498 renal was 5.48% (active); with CCRF-CEM leukemia it was 33%; with MOLT-4 leukemia, 27.8%; in the experiment with SR leukemia it was 39.3%.

Regarding `NC(=O)c1ccccc1NC(=O)c1ccccc1Cl`, the growth was 103% with EKVX NSCLC; 101% in the experiment on SN12C renal; 82.8% in the experiment on UO-31 renal; 141% with TK-10 renal; 104% in the experiment on ACHN renal; 98.3% with CAKI-1 renal. The growth in the experiment on A498 renal is 98.3%; in the experiment on CCRF-CEM leukemia, 97.3%; with MOLT-4 leukemia, 63.7%; in the experiment on SR leukemia, -9.77% (active).

Consider `O=C1CC(=O)N(c2ccccc2)O1`, for which the growth with EKVX NSCLC is 108%; in the experiment on SN12C renal it was 94.9%; with UO-31 renal it was 61.7%; with TK-10 renal, 122%; in the experiment on ACHN renal it was 97.4%; in the experiment on CAKI-1 renal, 94.8%. Moreover, the growth was 94.6% in the experiment with A498 renal, 110% in the experiment with CCRF-CEM leukemia, 114% with MOLT-4 leukemia and 110% in the experiment with SR leukemia.

Regarding `CCC1=C(c2ccc(OC)cc2)C(C)Oc2cc(OC(C)=O)ccc21` (stereo not given), the growth was 75% in the experiment on EKVX NSCLC; 90.4% in the experiment with SN12C renal; 88.6% with UO-31 renal; 98.6% in the experiment with TK-10 renal; 88% with ACHN renal; 74.9% in the experiment with CAKI-1 renal. Also, the growth was 90.7% in the experiment on A498 renal, 63.5% in the experiment with CCRF-CEM leukemia, 76.7% in the experiment with MOLT-4 leukemia and 53% with SR leukemia.

In the case of `COC(=O)CC1=C(C)/C(=C/c2[nH]c(-c3ccc[nH]3)cc2OC)N=C1C`, the growth was 27.9% with EKVX NSCLC; 21.4% with SN12C renal; -68.9% (active) with UO-31 renal; 6.46% (active) in the experiment on TK-10 renal; -13.4% (active) in the experiment on ACHN renal; 8.04% (active) in the experiment on CAKI-1 renal. The growth is -5.38% (active) in the experiment on A498 renal, -13.5% (active) with CCRF-CEM leukemia, -49% (active) in the experiment on MOLT-4 leukemia and -47.8% (active) in the experiment on SR leukemia.

As for `O=C(O)C(=O)O`, the growth was 103% in the experiment on EKVX NSCLC; 106% with SN12C renal; 100% in the experiment on UO-31 renal; 93.3% in the experiment on TK-10 renal; 91.9% in the experiment with ACHN renal; 99.2% in the experiment with CAKI-1 renal. Also, the growth with A498 renal was 92.9%; with CCRF-CEM leukemia it was 102%; with MOLT-4 leukemia, 138%; in the experiment with SR leukemia, 136%.

Consider `Cc1cc(NC(=O)Nc2cccc3ccccc23)no1`, for which the growth in the experiment on EKVX NSCLC is 102%; in the experiment with SN12C renal, 109%; in the experiment with UO-31 renal, 89%; in the experiment on TK-10 renal, 146%; in the experiment on ACHN renal, 98.4%; in the experiment with CAKI-1 renal, 104%. In addition, the growth with A498 renal is 126%; with CCRF-CEM leukemia, 107%; with MOLT-4 leukemia, 106%; in the experiment on SR leukemia, 81.2%.

Consider `COc1cccc(CCC2C(=O)CCCC2=O)c1`, for which the growth with EKVX NSCLC is 116%; with SN12C renal it was 106%; with UO-31 renal, 84.3%; in the experiment on TK-10 renal it was 115%; in the experiment on ACHN renal, 103%; with CAKI-1 renal, 106%. The growth is 131% in the experiment on A498 renal, 102% in the experiment with CCRF-CEM leukemia, 92.1% in the experiment on MOLT-4 leukemia and 99.1% in the experiment with SR leukemia.

Turning to `CCCCC1Nc2nc(SC)n(C)c(=O)c2CN(Cc2ccccc2)C1=O` (stereo not given), the growth in the experiment with EKVX NSCLC was 82.8%; in the experiment on SN12C renal it was 93.4%; in the experiment on UO-31 renal it was 72.2%; with TK-10 renal, 78.3%; with ACHN renal, 90.2%; in the experiment on CAKI-1 renal, 69.3%. For the same molecule, the growth in the experiment with A498 renal is 117%; with CCRF-CEM leukemia it was 87%; with MOLT-4 leukemia, 120%; in the experiment with SR leukemia, 285%.

`Nc1ccccc1-c1ccc([N+](=O)[O-])cc1`: the growth in the experiment with EKVX NSCLC was 74.6%; in the experiment on SN12C renal, 60.3%; with UO-31 renal, 43.3%; in the experiment on TK-10 renal it was 72.7%; in the experiment with ACHN renal, 46.1%; in the experiment with CAKI-1 renal it was 30.3%. Moreover, the growth is 75.9% in the experiment with A498 renal, 24.6% in the experiment on CCRF-CEM leukemia, 30.5% in the experiment with MOLT-4 leukemia and 34.8% with SR leukemia.

As to `NC(=O)NN=C(C1CC1)C1CC1`, the growth in the experiment with EKVX NSCLC was 103%; with SN12C renal it was 108%; in the experiment on UO-31 renal, 82.1%; with TK-10 renal, 101%; in the experiment with ACHN renal it was 95.4%; with CAKI-1 renal, 103%. In addition, the growth in the experiment with A498 renal is 107%; with CCRF-CEM leukemia, 125%; in the experiment with MOLT-4 leukemia it was 82.8%; in the experiment with SR leukemia, 85.6%.
